Out of some 190,000 compounds screened, about 810 (0.43%) were called active. Rule as the data show it: active = inhibition above about 50%; inactive = the rest. The sample as a whole holds a higher share of actives than the screen did.
What follows are compounds tested against Mannose-6-phosphate isomerase (Homo sapiens) (UniProt P34949) (assay: inhibitors of human PMI, primary screen, biochemical, fluorescence intensity, coupled assay (AID 1209;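 also: plate controls were DMSO vehicle for no effect and wells lacking substrate for full effect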)). Details: purified PMI enzyme, at 20 µM, hits give high values.
Chain of Mannose-6-phosphate isomerase (Homo sapiens) (P34949 whole entry, looked up): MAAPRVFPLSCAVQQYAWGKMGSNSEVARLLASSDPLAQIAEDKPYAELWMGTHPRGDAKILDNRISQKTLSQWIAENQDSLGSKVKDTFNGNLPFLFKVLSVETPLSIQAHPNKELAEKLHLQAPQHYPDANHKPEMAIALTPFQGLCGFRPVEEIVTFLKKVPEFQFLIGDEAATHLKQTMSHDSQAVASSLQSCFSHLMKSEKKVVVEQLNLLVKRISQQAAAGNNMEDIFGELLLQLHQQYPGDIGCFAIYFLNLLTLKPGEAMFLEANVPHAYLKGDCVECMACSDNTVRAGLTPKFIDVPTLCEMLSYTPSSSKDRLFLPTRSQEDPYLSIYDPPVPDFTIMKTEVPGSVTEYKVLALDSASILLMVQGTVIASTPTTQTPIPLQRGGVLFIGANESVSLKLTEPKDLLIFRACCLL

Row | SMILES | inhibition
1 | Cc1ccc(N(C(=O)c2cc3ccccc3oc2=O)C2C=CS(=O)(=O)C2)cc1 (stereo not given) | 13.3% (inactive)
2 | CCOC(=O)N1CCN(C(c2cccnc2)c2ccc3cccnc3c2O)CC1 (stereo not given) | 60.4% (active)
3 | CCOC(=O)c1sc(=S)n(-c2ccccc2)c1N | -2.1% (inactive)
4 | Cc1c(Br)c([N+](=O)[O-])nn1CC(=O)Nc1ccccn1 | 7.8% (inactive)
5 | Fc1ccc(C2=CC(c3ccco3)n3ncnc3N2)cc1 (stereo not given) | -42.5% (inactive)
6 | O=C(Nc1nnc(COc2ccccc2)s1)c1ccco1 | 3.1% (inactive)
7 | CCOC(=O)c1sc(/N=C/N(C)C)nc1C | -4.1% (inactive)
8 | CC1CCCC/C1=N\NC(=S)Nc1ccccc1 (stereo not given) | -33.2% (inactive)
9 | Cn1c(SCC(=O)N2CCOCC2)nnc1-c1cccc(NC(=O)c2ccccc2F)c1 | 2.1% (inactive)
10 | CC(C)(C)c1ccccc1OCCCCCn1ccnc1 | 14% (inactive)
11 | COc1ccc(-n2c(COc3ccc(C)cc3)nnc2SCc2ccc(C#N)cc2)cc1 | 10.6% (inactive)
12 | CC(=O)c1cnn(-c2cc(Oc3cccc(C)c3)ncn2)c1C | 16.6% (inactive)
13 | NC(=O)c1sc2nc3c(cc2c1N)CCC3 | -8% (inactive)
14 | CCC1S/C(=N/C(=O)NC2CCCCC2)NC1=O (stereo not given) | -8.6% (inactive)
15 | CN1CCN(C(=O)c2cc(-c3ccco3)on2)CC1 | -0.9% (inactive)
16 | O=C(CSc1ncn[nH]1)Nc1ccc(Br)cc1F | 6% (inactive)
17 | CC(=O)c1cc2cc(O)ccc2o1 | 3.2% (inactive)
18 | Nc1c(C(=O)N2CCCC2)sc2nc3c(cc12)CCCCCC3 | 95% (active)
19 | CCOc1ccccc1N1CSC2=C(C#N)C(c3c(OC)ccc4ccccc34)CC(=O)N2C1 (stereo not given) | 64.9% (active)
20 | CCN(C(=O)c1cc2cccc(OC)c2oc1=O)C1CCCCC1 | -7.8% (inactive)

Row | SMILES | inhibition
21 | Cc1cc(=O)n(-c2ccc(C(=O)O)cc2)[nH]1 | -22.8% (inactive)
22 | CCn1nc(CC(=O)Nc2nnc(CC(=O)N3CCCC3)s2)c2ccccc2c1=O | 50.5% (active)
23 | Cc1nn(C)c(C)c1C1C(C#N)=C(N)OC2=C1C(=O)CC(C)(C)C2 (stereo not given) | -1.4% (inactive)
24 | COc1cccc(C(=O)NC(C)C(c2cccs2)N2CCN(C)CC2)c1 (stereo not given) | 4.2% (inactive)
25 | CNCCCNC(=O)c1ccc(/C=N/O)nc1 | -9.8% (inactive)
26 | Nc1ccc(S(=O)(=O)NC2(C(F)(F)F)NC(=O)N(c3ccccc3Cl)C2=O)cc1 (stereo not given) | 3.9% (inactive)
27 | C/C(=N\NC(=O)CCc1c[nH]c2ccccc12)c1ccc([N+](=O)[O-])cc1 | 7.7% (inactive)
28 | COc1ccc(S(=O)(=O)N2Cc3ccccc3CC2C(=O)O)cc1OC (stereo not given) | -6.9% (inactive)
29 | O=C(O)CC1S/C(=N/N=C/c2ccc(-c3ccccc3[N+](=O)[O-])o2)NC1=O (stereo not given) | 68.4% (active)
30 | CC1(C)Cc2ccccc2C2=NNC(=O)C2=N1 | 84% (active)
31 | COc1ccc(-c2nn[nH]n2)cc1OC | -5% (inactive)
32 | COc1cc(OC)c(-c2c3cc(O)c(=O)cc-3oc3cc(O)c(O)cc23)cc1OC | 73.9% (active)
33 | FC(F)(F)c1cccc(NC(=S)N2CCN(c3ccccn3)CC2)c1 | -17% (inactive)
34 | CCOc1cc(C2CC(=O)NC(SCC)=C2C#N)ccc1O (stereo not given) | 9.3% (inactive)
35 | CCOC(=O)N/C(N)=N/c1nc2ccccc2s1 | 3.7% (inactive)
36 | COC1OC(COC(=O)CNC(=O)OC(C)(C)C)C(O)C(O)C1O (stereo not given) | -0.1% (inactive)
37 | COC(=O)c1ccc2nc(C)c(C)nc2c1 | -5.7% (inactive)
38 | CC(C)(C)C1CCc2c(C(=O)NNC(=O)CCCC(=O)O)csc2C1 (stereo not given) | -6.1% (inactive)
39 | O=[N+]([O-])c1cccc(-c2cn(-c3ccccc3)c(=S)[nH]2)c1 | -9.5% (inactive)
40 | CCOc1cc(CNC)ccc1OCC(=O)NC(C)(C)C | -7.3% (inactive)

Row | SMILES | inhibition
41 | Cc1nc2ccc(Nc3nc4cc(S(=O)(=O)N5CCOCC5)ccc4o3)cc2s1 | 64.5% (active)
42 | Cc1cccnc1NCc1ccc(O)c2ncccc12 | 48.4% (inactive)
43 | Cc1cc(=O)n2ccsc2n1 | 7.1% (inactive)
44 | CSc1ccc(/C=N/n2c(Cc3ccc(Br)cc3)n[nH]c2=S)cc1 | 14.5% (inactive)
45 | O=C(NC(NC(=O)c1ccccc1)C(=O)c1ccccc1)c1ccccc1 | 109% (active)
46 | CC(C)(C)C(=O)CSc1nc2c(c(-c3cccs3)c1C#N)CCC2 | -25.9% (inactive)
47 | COc1ccc(-n2ncc3c(=O)n(Cc4c(F)cccc4Cl)cnc32)cc1 | 1.8% (inactive)
48 | COc1ccc(S(=O)(=O)N2CCCC(C(=O)NCc3ccccn3)C2)cc1 (stereo not given) | 14% (inactive)
49 | C=CCNc1nc(NCc2ccccc2)c(C#N)c2c1CN(C)CC2 | 54.4% (active)
50 | CS(=O)(=O)Nc1ccc2[nH]c(=O)[nH]c2c1 | 3.3% (inactive)
51 | CC(C)NC(=S)Nc1cccc2cnccc12 | -4.7% (inactive)
52 | Cc1ccc2c(c1)n([O-])c1c([n+]2=O)CCCC1 | 17.7% (inactive)
53 | CNC(=O)NCC12CC3CC(CC(C3)C1)C2 | 0% (inactive)
54 | COc1ccc(CN(CC2CCC(C(=O)O)CC2)C(=S)Nc2ccccc2OC)cc1 (stereo not given) | -7.5% (inactive)
55 | O=[N+]([O-])C1=CC=C2C(=NC3(CCCCC3)N2O)C1=NC1CCCCC1 | 87.5% (active)
56 | COc1ccc(C(=O)CNc2ccccc2C#N)cc1 | -2.6% (inactive)
57 | CCOC(=O)c1cccc(C(=O)OCC)n1 | 7.8% (inactive)
58 | C[N+](C)(C)CCCNC(=O)c1ccc(/C=N/O)nc1 | 83.5% (active)
59 | COc1ccc(CC(=O)OCC(=O)Nc2cccnc2Cl)cc1OC | -1.9% (inactive)
60 | CCOC(=O)C1=C(C)N[C@@]2(O)c3ccccc3C(=O)[C@@]12O | 21% (inactive)

From PubChem BioAssay AID1209 (Sanford-Burnham Center for Chemical Genomics, 2008)
